# Screening data as filed in PubChem.
# The list is not random: actives were taken first. Their share in the collection is about 19%.
# HT1080 IDH1KD tx – toxicity to HT-1080 IDH1 knockdown cells (counter line). HT-1080 IDH1 knockdown viability, ATP luminescence, 48 h. Potency, µM (highest dose often 46.1 µM), usual class: cytotoxic. 360,000 compounds, 2% hits. AID 686971
#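 After a 2 h attachment period, IDH1KD HT-1080 cells took pin-transferred compound for 48 h at 37 °C; ATP-based luminescence after 10 min room-temperature reagent incubation reported viability.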
# IL-1B inflam inh – inflammasome signaling inhibition, IL-1 beta readout; THP-1 LPS/ATP IL-1B secretion, AlphaLISA, 16 h; active compounds read low; activity change, % at 57.5 µM; 360,000 compounds, 4.7% hits; AID 743279; in the data active means activity change below about -50%; inconclusive means mostly about -30% to -49%
#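 Secreted IL-1B measured by AlphaLISA bead assay after 16 h compound exposure of THP-1 cells; compounds (final up to 57.5 uM) added 1 h before LPS (250 ng/mL) and ATP (1.25 mM) stimulation; lower signal means less secretion.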
# DT40 TDP1 no CPT – qHTS for Inhibitors of human tyrosyl-DNA phosphodiesterase 1 (TDP1): qHTS in cells in absence of CPT. DT40 Tdp1-/- hTDP1 cells, no CPT, ATP luminescence, 48 h. 420,000 compounds, 15% hits. Potency, µM (series often up to 46.2 µM), usual class: inhibitors. AID 686978, 2013; further: nearly all actives have a fitted effect of over 55% in size
#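 Readout: luminescence from CellTiter-Glo after 30 min in the dark at RT. Cells: DT40 Tdp1-/- with stable hTDP1, 400/well. Exposure: compounds alone, ≥48 hr, 37 °C.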
# HT1080-NT tox – kills 2HG-producing HT-1080-NT fibrosarcoma cells | HT-1080-NT fibrosarcoma viability, CellTiter-Glo ATP luminescence, 48 h | Potency, µM (highest dose often 46.1 µM), hits mostly cytotoxic | 360,000 compounds, 1.6% hits | AID 686970;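 further: NT is the 2HG producing partner of a matched IDH1 knockdown line; nearly all actives have a fitted effect of over 55% in size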
#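 Luminescent CellTiter-Glo readout after 48 hours of compound exposure at 37 degrees C defined viability of HT-1080-NT cells. Activity was normalized to DMSO wells and cell-free media wells; concentration-response curves were fitted and assigned curve classes.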
# TDP1 cell CPT – growth inhibition of DT40 Tdp1-/-;hTDP1 cells with camptothecin (screen for TDP1 inhibitors); 420,000 compounds, 12% hits; Potency, µM (highest dose often 46.2 µM), most hits filed as inhibitors; chicken DT40 Tdp1-/-;hTDP1 cells + 20 nM CPT, ATP luminescence, 48 h; further: nearly all actives have a fitted effect of over 55% in size
#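 Chicken DT40 Tdp1-/- cells complemented with human TDP1, 400 cells/well, exposed to compounds plus 20 nM camptothecin for at least 48 h at 37 C; viability read as ATP content by CellTiter-Glo luminescence.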
# A number is an active result; – = inactive; ? = inconclusive; · = no result shown; [ ] = another dose, or the depositor's remark. Unless noted, the call rests on the fitted dose curve; in most records, active means well fitted curve in the direction sought with a large enough effect; inconclusive means small, poorly fitted or top-dose-only effect, or another doubt; inactive means no such curve, though single readings can be large; an effect the other way counts as inactive or inconclusive.
SMILES,HT1080 IDH1KD tx,IL-1B inflam inh,DT40 TDP1 no CPT,HT1080-NT tox,TDP1 cell CPT
CCN1CCN(c2ccc(S(=O)(=O)N3CCCCC3)cc2NC(=O)c2cccc(C)c2)CC1,–,?,?,–,?
CN1CCN(C(=O)CSc2nc(-c3ccco3)cc(C(F)(F)F)n2)CC1,–,–,–,–,–
COc1ccc2oc(=O)c(-c3nc4ccccc4o3)cc2c1,–,–,?,–,?
COc1cccc(-c2c(-c3cc(OC)cc(OC)c3)n(C)c3ccc(-c4cnc(N5CCOCC5)nc4)cc23)c1,–,–,23.1µM,?,13µM
Cc1ccccc1N(CC(=O)N1CCN(Cc2ccccc2)CC1)S(C)(=O)=O,–,–,?,–,–
COc1cccc(CNc2nc3cc(C(C)=C(C)C)sc3c(=O)n2C)c1,?,–,?,–,18µM
Cc1ccc(S(=O)(=O)CCC(=O)Nc2ccc(Br)cc2)cc1,?,–,–,–,?
CCCCCc1ccc(-c2cn(CC3CCCCC3)nn2)cc1,–,–,8.9µM,–,?
Cc1cccc(Cn2c(COc3ccc(Cl)cc3)nc3ccccc32)c1,·,·,16.4µM,·,23.1µM
Cc1cnc(NC(=O)C2CCC(C(C)(C)C)CC2)s1 (configuration not stated),–,–,?,–,?
O=C(c1ccc(NS(=O)(=O)c2ccccc2)cc1)N1CCOCC1,–,–,10µM,–,–
Cc1ccc(Cc2cnc(N3C(=N)SC(C)C3=O)s2)cc1 (configuration not stated),–,–,?,–,?
Cc1ccc(NC(=O)C2CCCN(c3nnc(C)c4c(C)n(-c5ccccc5)nc34)C2)cc1Cl (configuration not stated),·,·,4.1µM,·,12µM
CCCCCn1c(CN2CCN(c3ccc(OC)cc3)CC2)nc2c1c(=O)[nH]c(=O)n2C,·,·,23.1µM,·,?
O=C(/C=C/c1cccc(F)c1)N(c1ccccn1)C1CCCCC1,–,–,?,–,13µM
O=C(N/C(=C/c1ccc(Cl)cc1)C(=O)N1CCCC1)c1ccccc1,–,–,?,–,–
C=C1[C@H](CO)[C@@H](O)C[C@@H]1n1cnc2c(=O)[nH]c(N)nc21,·,·,0.0053µM,·,0.0084µM
CCN(Cc1ccncc1)Cc1ccc2c(c1)CN(C(=O)c1ccccc1)CCO2,·,·,–,·,–[9.04 µM]
COc1cccc(C(=O)CSc2nnc(COc3cccc4cccnc34)o2)c1,?,–,4.1µM,?,3.7µM
COc1ccc(C(C)=O)cc1Cn1c(C)c(C(=O)NCc2cccc(C(F)(F)F)c2)sc1=O,?,–,?,–,?
Cc1ccc(C(=O)COC(=O)c2nc3nccc(C)n3n2)c(C)c1,–,–,–,–,–
CCCCCCCCn1c(=O)c(C(=O)OC)c(N)c2ccccc21,16µM,-95,3.3µM,21µM,1.3µM
O=C(CN1C(=O)COc2ccc(S(=O)(=O)N3CCCCCC3)cc21)NCc1ccc(Cl)cc1,·,·,–,·,?
CCOC(=O)C1=C(c2ccccc2)NC(=O)NC1c1ccc(O)c(Cl)c1 (configuration not stated),13µM,·,?,12µM,?
CC(=O)Nc1cccc(C(=O)NNC(=O)c2n[nH]c(=O)c3ccccc23)c1,–,–,–,–,–
SMILES,HT1080 IDH1KD tx,IL-1B inflam inh,DT40 TDP1 no CPT,HT1080-NT tox,TDP1 cell CPT
CCN(CC)CCCNC(=O)c1ccc2c(Cl)c3c(nc2c1)CCCC3,29.1µM,·,16.4µM,23.1µM,25.9µM
O=C(c1cc(Br)c[nH]1)N1CCSCC1,–,–,–,–,–
COc1cccc(-c2c(C(=O)N/N=C/c3sccc3C)nnn2-c2nonc2N)c1,–,-54,–,–,–
O=C(Cn1nnc2c(cnn2-c2ccccc2)c1=O)NCc1cccs1,?,–,23µM,?,?
Cc1ccc(S(=O)(=O)Oc2ccc(/C=N/NC(=O)c3nn(C)cc3Cl)cc2)cc1,–,–,–,–,–
CSc1ccc(Cl)c(C(=O)NCCCn2ccnc2)c1,–,–,–,–,–
COCCn1c(SCC(=O)N2CCCCC2)nc2c(c1=O)SC(C)C2 (configuration not stated),–,–,–,–,–
CCc1cc(=O)[nH]c(SCc2nc(-c3cccc(Cl)c3)no2)n1,·,·,16µM,·,18µM
CCCCc1cc(=O)oc2cc(O)cc(O)c12,–,–,9.2µM,–,–
Cc1ccc(S(=O)(=O)N2CCOCC2)cc1NC(=O)CSc1nnnn1C,–,–,–,–,–
Cc1ccc(NC(=O)Cc2nn(C)c(=O)c3ccccc23)cc1F,?,–,2.59µM,?,2.31µM
C=CCNC(=O)c1onc(CSc2ccc(F)cc2)c1C(=O)NCCOC,–,–,–,–,–
COc1ccc(OC)c(CN2CCN(C(=O)c3cc(S(=O)(=O)Nc4ccccc4OC)ccc3C)CC2)c1,–,–,?,–,?
CC(=O)C1=C(C)OC(N)=C(C#N)C1c1cc2cccc(C)c2nc1Cl (configuration not stated),–,–,?,–,–
CC(Oc1ccc(F)cc1)C(=O)Nc1cc(S(=O)(=O)N2CCCCC2)ccc1N1CCOCC1 (configuration not stated),–,–,16µM,–,–
COC(=O)N1C(=O)[C@](CC(C)C)(c2ccccc2)N1C(=O)OC,–,·,16µM,–,21µM
O=C(CSc1nc2ccccc2s1)NCCCN1CCOCC1,–,–,–,–,–
O=C(OCC(=O)N1CCN(C(=O)c2ccco2)CC1)c1cc(-c2cccc(Br)c2)nc2ccccc12,–,-67,–,–,?
COC(=O)c1sccc1NC(=O)CN(C)NS(=O)(=O)c1ccc(F)cc1,–,–,?,?,18µM
CCN(CC)CC1CN(N=Cc2ccc([N+](=O)[O-])o2)C(=O)O1 (configuration not stated),–,–,16µM,–,15µM
COc1ccc(Cl)cc1NC(=O)CN(C)CC(=O)Nc1ccccc1C(F)(F)F,–,–,–,–,–
COc1ccc(C2(CNC(=O)/C=C/c3ccco3)CCCC2)cc1OC,?,–,?,–,?
CCOC(=O)c1c(C)[nH]c(C(=O)OCC(=O)NCc2ccc(OC)c(OC)c2)c1C,?,–,18.4µM,–,8.2µM
CN(CC(=O)NC1CCCc2ccccc21)S(=O)(=O)c1cccs1 (configuration not stated),–,–,–,–,?
